Only a selection was taken, and hits are over-represented in it overall.
TTR transcr act – increases transthyretin transcription; SH-SY5Y TTR promoter Gaussia luciferase, luminescence; 100% = recombinant luciferase protein wells; activation, % at 16.7 µM; 92,000 compounds, 1.3% hits; AID 1117267;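 active = activation above the mean of all tested compounds plus 3 SD, cut at about 9.5% in these data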;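 note: cells exposed to compounds for one day before reading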
HuH7 TTR inh – HuH7 TTR transcription inhibition, counter-screen. shares compounds with TTR transcr act. HuH7 TTR promoter-Gaussia luciferase reporter, luminescence. inhibition, % at 16.7 µM. 1,100 compounds, 4% hits;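 active = average inhibition above the solvent-only control wells' mean plus 3 SD, cut at about 15% in these data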;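 note: inhibitors lower well luminescence so higher value means more inhibition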
TTR up confirm – human TTR transcription activation, confirmation | shares compounds with TTR transcr act | SHSY5Y TTR promoter Gaussia luciferase, luminescence; 100% = purified Lucia enzyme wells, no cells | activation, % at 16.7 µM | 1,100 tested, under 10 active | AID 1117280;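 active = mean activation above a set limit taken from the earlier primary screen, cut at about 11% in these data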
Large screens that a line does not name were inactive (follow-up assays come after a bar, where shown).

Cc1cccc(Cn2cc(COC(=O)Nc3ccc(F)cc3)nn2)c1	none
CCc1c(C2(O)CCCCC2)[nH]c2cnccc12	TTR transcr act 13 | HuH7 TTR inh inactive | TTR up confirm inactive
CC(=O)c1cccc(NC(=O)c2ccc3c(c2)OCO3)c1	none
Cc1ccc(S(=O)(=O)c2nc(-c3ccco3)oc2SCC(N)=O)cc1	none
CN1CCC(N[C@@H](Cc2ccccc2)C(=O)NCCCc2ccccc2)(C(=O)NCCc2c[nH]c3ccccc23)CC1	none
CCOc1ncccc1C(=O)N(CCC(C)C)c1c(N)n(Cc2ccccc2)c(=O)[nH]c1=O	TTR transcr act 17 | HuH7 TTR inh inactive | TTR up confirm inactive
COCC(=O)N[C@H]1C[C@@H]2O[C@@H](CO)CC[C@@H]2O[C@@H]1CCc1ccc(-c2ccccc2)cc1	none
COC(=O)[C@]12C[C@H](CC(=O)NCCC(C)C)C(=O)N(Cc3cccc4ccccc34)C1=C[C@H](COCc1ccccc1)O[C@@H]2C	none
S=C(Nc1ccccc1I)OC1CCC12CCC(c1ccccc1)CC2 (stereo not given)	none
NC(=O)c1ccccc1N/C=C1\CCCCC1=O	none
CCC[C@H]1[C@@H](NC(=O)Nc2ccc3c(c2)OCO3)CC[C@@]23CCCN2C(=O)CCC[C@@H]13	none
CC1(C)CC(=O)C(C=NCCN2CCN(C(=O)CCl)CC2)=C(O)C1	TTR transcr act 11.8 | HuH7 TTR inh inactive | TTR up confirm inactive
Cc1ccc(CNC(=O)O[C@H]2CC[C@@]34CCCN3C(=O)CCC[C@H]4C2)o1	none
CCOC(=O)N1CCN(C(=O)C[C@H]2C[C@@]3(C(=O)OC)C(=C[C@H](C(C)C)O[C@@H]3C3CC3)N(Cc3ccc(Cl)cc3Cl)C2=O)CC1	none
O=S1(=O)c2ccc(N3CCC[C@@H]3CO)cc2O[C@@H]2CCN1C2	none
O=C(Nn1c(-c2ccccc2)nc2ccccc2c1=O)c1ccco1	none
COC(=O)CC1CCc2cc(C)cc(C(=O)CC(C)C)c2O1 (stereo not given)	none
COC(=O)[C@]12C[C@H](CC(=O)N3CCCCC3)C(=O)N(Cc3ccc(Cl)cc3Cl)C1=C[C@H](COCc1ccccc1)O[C@@H]2C	none
Cc1cc(C)n2nc(-c3cccc(Br)c3)cc2n1	none
Cc1ccc(-c2nc3ncccn3c2NC(=O)Nc2ccc(OC(F)(F)F)cc2)cc1	none
Cc1cc(=O)oc2cc(OCCSCCN3CCCCC3)ccc12	TTR transcr act 20.8 | HuH7 TTR inh inactive | TTR up confirm inactive
Cc1cc(NC(=O)C23CC4CC(C2)CC(n2cnc([N+](=O)[O-])n2)(C4)C3)no1	none
CC[C@]1(c2ccc(C)cc2)C(=O)N(C(=O)OC(C)C)N1C(=O)OC(C)C	none
CCC(c1nnc(SCC(=O)Nc2ccc(S(N)(=O)=O)cc2)n1Cc1ccccc1)N(C)C (stereo not given)	none
Cc1ccc(S(=O)(=O)N2O[C@@H](c3ccccc3)C[C@H]2CON2C(C)(C)CCCC2(C)C)cc1	none
CCSc1nnc([C@@H]2CCCN2C(=O)OC(C)(C)C)o1	none
O=C(NCc1ccc(Cl)cc1)c1csc(-c2cccnc2)n1	none
O=C1C(C23CC4CC(CC(C4)C2)C3)C(=O)N(c2ccccc2)N1c1ccccc1	TTR transcr act 51 | HuH7 TTR inh inactive | TTR up confirm inactive
CCN=C1SC(C(=O)Nc2cccc(C)c2)CC(=O)N1CC (stereo not given)	none
CN(CCc1ccccc1)C(=O)c1cccc(NC(=O)Cc2cccc(NC(=O)C3CCN(C(=O)C4CCCCC4)CC3)c2)c1	none
COc1ccc(CN2C(=O)CSCCC2(C)c2nnnn2-c2c(C)cccc2C)cc1 (stereo not given)	none
COc1cccc(C2CC(=O)Nc3cc(OC)c(OC)cc32)c1 (stereo not given)	none
COc1ccc(C(Nc2ccccn2)c2c(NC(=O)c3ccco3)sc(C)c2C)cc1OC (stereo not given)	none
Cc1ccc(NC(=O)C(=O)N2CCCC2)cc1Cl	none
O=C(COC(=O)c1cc2ccccc2cc1O)NC(=O)NCc1ccco1	none
O=S1(=O)c2ccc(N3CCC[C@@H]3CO)cc2OCCCN1C1CC1	none
COCCn1cnc2c1c(=O)n(CC(=O)Nc1cc(C)on1)c(=O)n2Cc1ccccc1	TTR transcr act 16 | HuH7 TTR inh inactive | TTR up confirm inactive
O=C(Nc1ccc(-c2cnco2)cc1)c1ccccc1	TTR transcr act 14.2 | HuH7 TTR inh inactive | TTR up confirm inactive
CCC(C)CCN1C(N(C)C)=NC[C@@H]1CC(C)C (stereo not given in full)	TTR transcr act 12.3 | HuH7 TTR inh inactive | TTR up confirm inactive
COCCCNC(=O)C[C@H]1C[C@@]2(C(=O)OC)C(=C[C@H](C3CCCC3)O[C@@H]2C)N(Cc2ccc(Cl)cc2Cl)C1=O	none
COC(=O)[C@]12C[C@H](CC(=O)N3CCN(C(=O)c4ccco4)CC3)C(=O)N(Cc3ccc(Cl)cc3Cl)C1=C[C@H](C(C)C)O[C@@H]2C1CC1	none
Cc1ccc(S(=O)(=O)N(C)C[C@H]2Oc3ccc(NC(=O)C4CCCCC4)cc3C(=O)N([C@H](C)CO)C[C@H]2C)cc1	none
CC1(c2nnnn2Cc2ccccc2)CCCC(=O)N1Cc1cccs1 (stereo not given)	none
COc1ccc(Oc2ccc(N/C=C3\CCCC3=O)cc2)cc1	none
OCCNCc1ccc(OC2CCCC2)cc1	none
COc1ccc(OCC(=O)Nc2ccc(N3CCCCC3)cc2)cc1	none

Screens from PubChem BioAssay.
